Assay outcomes deposited in PubChem BioAssay by National Center for Advancing Translational Sciences (NCATS).
SMN2 splice up = SMN2 splice variant enhancement. HEK293 SMN2-luciferase splicing reporter, luminescence, 30-36 h. Potency, µM (titrated, usually from 46.1 µM), for inactives: top-dose activity change, positive = activation, hits mostly activators. 2.8% of 210,000 active. AID 1458; further: % of control where 0% means no effect; nearly all actives have a fitted effect of over 55% in size
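qHTS luciferase splicing reporter: luminescence rises when SMN2 exon 7 is included in transfected HEK293 cells. Compound exposure lasted 30-36 h at 37C, with 4.5 mM final sodium butyrate as control, followed by a ONE-Glo read.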
ELG1 genotoxic = inducers of genotoxicity in HEK293T ELG1-luciferase cells; HEK293T ELG1-luciferase reporter, luminescence, 16 h; Potency, µM (series often up to 46 µM), without a hit: at the highest dose activity change, positive = activation, most hits filed as activators; 1.3% of 330,000 active; further: % of control where 0% means no effect; nearly all actives have a fitted effect of over 60% in size
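Genotoxicity was scored as increased ELG1-luciferase reporter signal, measured by ONE-Glo luminescence (30 min, room temperature). Compound or vehicle exposure of the HEK293T reporter cells lasted 16 hr at 37°C.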
p53 reactivation = restores transcriptional activity of mutant p53; 0.063% of 320,000 active; H1299 p53-A138V BP100-luciferase reporter, luminescence, 24 h; Potency, µM (series often up to 92.2 µM), without a hit: at the top dose activity change, positive = activation, actives largely listed as activators; further: % of control where 0% means no effect; nearly all actives have a fitted effect of over 45% in size
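H1299 (p53-null), stable ts p53-A138V + BP100-Luc; 1000 cells/well, Opti-MEM/10% FBS; cpd 4 pt, 1:5; 24 h, 37 deg C, 5% CO2; detection reagent 10 min RT; luminescence.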
NPC1 prom act = activates the NPC1 promoter | 2.4% of 320,000 active | Potency, µM (titrated, usually from 9.22 µM), inactives show at the top dose activation, hits mostly activators | AID 485313 | Huh7 NPC1 promoter luciferase reporter, 24 h; further: % of control where 0% means no effect; nearly all actives have a fitted effect of over 60% in size
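Stable NPC1-promoter luciferase Huh7 line; cpd (DMSO) 24 h, 37 °C, 5% CO2; Amplite luciferase reagent 10 min RT; luminescence readout. qHTS format.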
Rab9 promoter act = activates the Rab9 promoter; Huh7 Rab9 promoter-luciferase reporter, luminescence, 24 h; Potency, µM (titrated, usually from 9.22 µM), inactives show at the top dose activation, negative = inhibition, actives largely listed as activators; 2.8% of 320,000 active; further: % of control where 0% means no effect; nearly all actives have a fitted effect of over 60% in size
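Stable Rab9-luc Huh7, 1500 cells/well, 2 h settle; cmpd in DMSO, 24 h, 37 °C/5% CO2; luciferase reagent 10 min RT; luminescence.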
FLuc modulator = firefly luciferase modulation, counter-screen for miR-21 project. Potency, µM (series often up to 57.5 µM), for inactives: at the highest dose activity change, negative = inhibition, usual class: inhibitors. AID 588342. 6.9% of 360,000 active. P08659. purified FLuc, Km substrates, luminescence inhibition;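 further: plate controls were vehicle for no effect and reference inhibitor for full effect; nearly all actives have a fitted effect of over 55% in size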
Target sequence (P08659 whole entry, looked up): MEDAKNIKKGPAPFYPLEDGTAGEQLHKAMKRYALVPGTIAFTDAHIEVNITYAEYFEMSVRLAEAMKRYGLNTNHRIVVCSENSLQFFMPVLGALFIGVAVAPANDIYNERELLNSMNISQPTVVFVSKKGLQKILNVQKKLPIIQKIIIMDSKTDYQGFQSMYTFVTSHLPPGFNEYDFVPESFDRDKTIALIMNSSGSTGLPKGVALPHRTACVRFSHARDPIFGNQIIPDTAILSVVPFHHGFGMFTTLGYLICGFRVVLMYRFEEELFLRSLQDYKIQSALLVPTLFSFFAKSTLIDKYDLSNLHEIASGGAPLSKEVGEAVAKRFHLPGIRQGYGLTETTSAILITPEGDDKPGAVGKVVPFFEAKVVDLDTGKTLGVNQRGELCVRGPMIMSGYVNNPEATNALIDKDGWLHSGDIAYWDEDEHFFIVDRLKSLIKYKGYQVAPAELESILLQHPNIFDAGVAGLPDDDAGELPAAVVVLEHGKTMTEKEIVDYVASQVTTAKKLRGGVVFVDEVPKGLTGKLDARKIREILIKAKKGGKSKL
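Biochemical qHTS of compounds, final roughly 60 µM downward over six points, against 10 nM purified firefly luciferase using Km concentrations of substrates (10 uM D-luciferin, 10 uM ATP) in Tris acetate pH 7.5 buffer; luminescence output.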
* hit, by the source's call; ? = inconclusive; · = no result shown; [ ] = dose if it differs, or a comment. Sampled rows, rich in hits. Any-hit rate of the full collection: about 7.4%. The call rests on the fitted dose curve; in most records, active means well fitted curve in the direction sought with a large enough effect; inconclusive means small, poorly fitted or top-dose-only effect, or another doubt; inactive means no such curve, though single readings can be large; an effect the other way counts as inactive or inconclusive. Potency means the concentration at half of the fitted maximal effect.

SMILES	SMN2 splice up	ELG1 genotoxic	p53 reactivation	NPC1 prom act	Rab9 promoter act	FLuc modulator
O=C1c2cccc3c(N4CCCCC4)ccc(c23)C(=O)N1c1ccccn1	-31%	-2%	-5%	13%	20%	?
CCOc1ccc(C2C=C(c3ccccc3)Nc3nnnn32)cc1 (centres undefined)	14%	?	?	2.8µM*	1.6µM*	0%
Cc1ccc(SCCN2CCC(C)CCC2=O)cc1 (centres undefined)	·	?	·	4µM*	?	19µM*
CC(C)(C)c1ccc(-c2nc(C#N)c(N3CCC(C(N)=O)CC3)o2)cc1	·	1%	-2%	-1%	0%	21µM*
O=C(OCc1cc(=O)n2nc(C3CC3)sc2n1)c1ccc(NC(=O)c2ccccc2F)cc1	·	·	·	·	·	2%
Cc1[nH]n(-c2ccccc2)c(=O)c1/C=C1/C=c2ccccc2=N1	-1%	10%	15%	7%	21%	?
COc1cc(CN(C(=O)c2ccccc2F)C2CCS(=O)(=O)C2)cc(OC)c1OC (centres undefined)	10%	·	·	·	·	-2%
CC(C)(C)C(=O)N1CCN(c2nc3ccc(Br)cc3s2)CC1	·	5%	14%	?	?	?
O=C(Nc1nccs1)c1ncc(Cl)c(Cl)c1Cl	·	-14%	?	0%	5%	13µM*
COc1cccc2c1nc(C)c1cc(C)oc12	?	?	?	20%	27%	21µM*
CCOC(=O)N1CCN(C(=O)c2cc(COc3ccc(Cl)cc3OC)on2)CC1	·	-4%	0%	12%	1%	-6%
S=C(c1ccc(-c2ccccc2Cl)o1)N1CCCCC1	13µM*	?	?	2.8µM*	3.5µM*	5.4µM*
C/C(=N\Nc1cccc(C(=O)O)c1)c1cc2ccccc2o1	11µM*	?	-3%	?	2.2µM*	11µM*
COc1ccc(C(=O)/C=C/c2cc(C(=O)O)cc3c2OCOC3)c(O)c1	·	16%	20%	-1%	-3%	1.7µM*
Cc1cc(/C=N/NC(=O)c2nn(C)cc2Cl)c(C)n1-c1cccc(Br)c1	-20%	4%	13%	-2%	-5%	24µM*
CCCCc1ccc(NC(=O)c2cc3c(=O)n4ccccc4nc3n2C)cc1	·	·	·	·	·	6%
CCC(=O)NCCC1CCc2ccc3c(c21)CCO3 (centres undefined)	-9%	·	·	·	·	·
Cc1cccc2cc(CN(CCCO)C(=O)Nc3ccc(Cl)cc3)c(=O)[nH]c12	-11%	2%	11%	-3%	3%	?
CS(=O)(=O)c1cnc(-c2ccccc2)nc1Sc1ccc(F)cc1	·	?	24%	-5%	2%	-18%
CCN(CC)c1ccc(/C=C/C(=O)c2cccnc2)cc1	3%	-6%	8%	0%	-1%	-1%
COC(=O)c1c(-c2ccccc2)csc1NC(=O)c1ccco1	-1%	2.3µM*	?	2.8µM*	?	5.4µM*
CCn1c(SCC(=O)N/N=C/C=C/c2ccco2)nnc1-c1ccccc1	-41%	1%	3%	-5%	-7%	?
O=C(O)c1cc(N=Cc2ccccc2O)cc(C(=O)O)c1	-7%[9.22 µM]	·	·	·	·	·
Cc1ccccc1-c1noc(-c2ccccc2F)n1	?	6.5µM*	?	2.5µM*	2.2µM*	1.9µM*
CCc1ccc(-n2cccc2/C=C2/C(=N)N3C(=NC2=O)SN=C3S(C)(=O)=O)cc1	-10%	0%	1%	-3%	3%	17µM*
Cc1cc(C)nc(SCC(=O)c2ccc3c(c2)OCCO3)n1	-30%	-2%	-4%	1%	4%	-9%
CCOc1ccc2nc(N3CCCCCC3)sc2c1	7.9µM*	?	?	1.1µM*	1µM*	1.1µM*
CC(C)(C)c1ccc(S(=O)(=O)NNC(=O)c2cc3ccccc3[nH]2)cc1	·	?	-4%	14%	12%	13µM*
O=[N+]([O-])c1ccccc1N/N=C/c1ccccc1	·	?	11%	4µM*	?	?
OCCNc1c2ccccc2nc2ccccc12	·	-7%	0%	-29%	-37%	0%
